Experimental data reported in the supplement of paper PMC3414501.
Counter-ions that a name gives are not always drawn.

System: S. cerevisiae BY4741 (wild-type), vegetative growth in YPD
Test: growth sensitivity score (doubling time z-score vs DMSO controls); higher = slower growth, strongly negative scores also mark growth inhibition (complete suppression), active = hit call of the paper; in the data active = 2 or more and inactive = the rest
Method in brief: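 Rich medium in microtiter plates was seeded with Saccharomyces cerevisiae strains BY4741 and AD1-9 at an OD600 of 0.065, and compounds were added as a 1:100 dilution of DMSO stock. A Tecan GENios reader recorded optical density every 15 min for 24 hours, with eight solvent-only wells in each experiment. Average doubling time was the time to reach a set generation point divided by generation number. The growth sensitivity score was the compound mean minus the solvent-only mean, divided by the solvent-only standard deviation.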

Growth sensitivity score, inactive:
COc1ccc2[nH]c([S+]([O-])Cc3ncc(C)c(OC)c3C)nc2c1 (configuration not stated) [Esomeprazole mg] (stock concentration (mM, diluted 1:100): 4.8) 0.69
CCOC(=O)O[C@]1(C(=O)OCCl)CC[C@H]2[C@@H]3CCC4=CC(=O)C=C[C@]4(C)[C@H]3[C@@H](O)C[C@@]21C [Loteprednol etabonate] (stock concentration (mM, diluted 1:100): 10) 0.91
COc1ccccc1N1CCN(CCCNc2cc(=O)n(C)c(=O)n2C)CC1 [Urapidil hydrochloride] (stock concentration (mM, diluted 1:100): 10) 0.85
CCN1CCC[C@H]1CNC(=O)c1cc(S(N)(=O)=O)ccc1OC [Levosulpiride] (stock concentration (mM, diluted 1:100): 10) 0.25
C[C@@H](O)[C@H]1C(=O)N2C(C(=O)O)=C(S[C@@H]3CN[C@H](C(=O)N(C)C)C3)[C@H](C)[C@H]12 [Meropenem] (stock concentration (mM, diluted 1:100): 11.4) -1.19
Clc1ccc2c(c1)CCc1cccnc1C2=C1CCNCC1 [Desloratadine] (stock concentration (mM, diluted 1:100): 10) -0.47

Growth sensitivity score, active:
COc1ccc(-c2cc(=O)c3c(OC)c(OC)c(OC)c(OC)c3o2)cc1OC [Nobiletin] (stock concentration (mM, diluted 1:100): 10) 4.43
